Screens: PubChem BioAssay, several laboratories
SUMO Mot1 rescue = blocks SUMOylation pathway, rescuing yeast Mot1-301 growth | S. cerevisiae Mot1-301 growth rescue, ATP luminescence, 38.5C; percent above DMSO median, 100 means doubled | growth rescue, % at 18.8 µM | hit rate 1% among 320,000;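 active = every valid replicate shows activation above 250% relative to neutral control wells; inactive = the rest, any valid replicate at or below 250%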;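 also: OY570 slx delta 5 strain wells were the positive control but not used for scaling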
Calb FLC = C. albicans growth modulation with fluconazole. hit rate 0.57% among 300,000. C. albicans CaCi-2 (fluconazole-resistant clinical isolate) + fluconazole, Alamar Blue growth, 48 h. growth inhibition, % (concentration not given with the values);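 active = growth inhibition above about 58% in most replicates, limit read from the data, passing the limit was not always enough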;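 also: all wells also contain fluconazole at 8 µg/ml as a sub-toxic cotreatment; 0% = median of DMSO wells and 100% = median of geldanamycin control wells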
ATG4B inh = inhibitors of human ATG4B cysteine protease; hit rate 0.51% among 340,000; ATG4B cleavage of LC3-PLA2, NBD-HPC fluorescence, 1 h; inhibition, % at 8.33 µM; in the data active = inhibition above about 40%
Target sequence (Q9Y4P1 whole entry, looked up): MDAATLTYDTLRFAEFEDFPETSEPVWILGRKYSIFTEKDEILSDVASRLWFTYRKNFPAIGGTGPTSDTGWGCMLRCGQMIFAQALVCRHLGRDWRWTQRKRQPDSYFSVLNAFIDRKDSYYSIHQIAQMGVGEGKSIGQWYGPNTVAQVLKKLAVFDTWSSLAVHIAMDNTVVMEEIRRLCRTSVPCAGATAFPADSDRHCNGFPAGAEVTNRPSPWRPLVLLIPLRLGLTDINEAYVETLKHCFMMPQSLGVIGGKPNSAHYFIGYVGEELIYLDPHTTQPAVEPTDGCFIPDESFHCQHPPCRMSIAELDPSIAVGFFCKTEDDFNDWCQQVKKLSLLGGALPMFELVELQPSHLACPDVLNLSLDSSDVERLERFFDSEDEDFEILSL
NadD inh = blocks S. aureus nicotinate mononucleotide adenylyltransferase; purified NadD enzyme, colorimetric absorbance read-out; inhibition, % at 20 µM; hit rate 0.78% among 360,000; AID 602399; in the data active = inhibition above about 26%
FAS-TE inh = blocks the thioesterase domain of human fatty acid synthase | P49327 | recombinant FAS-TE, OMFH fluorogenic substrate, fluorescence endpoint | inhibition, % at 15 µM | hit rate 0.67% among 360,000;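 active = compounds whose normalised, plate-corrected inhibition of enzyme fluorescence in the single-dose primary screen is 50% or more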;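 also: 0% = DMSO with enzyme and 100% = substrate without enzyme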
NadD inh conf = NadD (S. aureus) inhibition, single concentration confirmation; inhibition, % at 20 µM; purified S. aureus NadD, colorimetric enzyme assay; hit rate 13% among 2,000; shares compounds with NadD inh; AID 624309; in the data active = inhibition mostly above about 42%, no sharp cut-off; inactive = mostly below about 42%
The depositor's hits bear a star; u = inconclusive; x = no result given. A selection: hits, their analogues and other compounds. The true share with any hit is near 3.1%.

SMILES	SUMO Mot1 rescue	Calb FLC	ATG4B inh	NadD inh	FAS-TE inh	NadD inh conf
Cc1ccc(C)c(N(CC(=O)NC2CCCC2)C(=O)c2cc3cc4cccc(C)c4nc3s2)c1	-11	-5	-7	32*	30	12
CCN(CC)CCNC(=O)CCc1c(C)nc2c(c(C)nn2-c2ccc(C)c(C)c2)c1C	-3	1	0	-11	-6	x
CC[C@H](C)/C=C(C)/C=C/C(=O)Cc1cc(O)c(C)c(O)c1C=O	155	0	-11	33*	-5	14
CC[C@]12C(=O)N(C)C[C@H]([C@@H]3C(=O)N(C)C(=O)[C@@H]31)N2C(=O)c1ccc(C(C)(C)C)cc1	x	x	0	0	-9	x
CCOc1ccccc1NC(=O)C(OC(=O)c1ccc(NC(=O)CC#N)cc1)c1ccccc1 (stereo not given)	5	6	-12	28*	15	43
Nc1cc2nc[nH]c2cc1N	x	25	6	39*	-4	37
Nc1nc(SCc2ccc(Cl)cc2Cl)nc2nc3c(cc12)CCCC3	10	-5	20	36*	2	16
CN(C)CCCNS(=O)(=O)c1ccc(N2CCC(c3ccc(Cl)cc3)=N2)cc1	36	-1	x	x	x	x
COc1ccc(COc2cc(-c3cccc(OC)c3)nc3ccc(NC(=O)c4ccccc4)cc23)cc1	-8	26	-9	32*	36	9
COc1ccccc1N1CCN(c2ncc(C(=O)N3CCN(c4cccc(Cl)c4)CC3)c3ccccc23)CC1	228	4	3	34*	30	2
Cc1ccc(-c2cc(C(=O)Nc3sc4c(c3C(=O)NCc3ccco3)CCC4)[nH]n2)c(O)c1	-5	50	33	36*	-3	0
O=C(NCc1ccccn1)c1cccc(S(=O)(=O)NCc2ccccc2)c1	286	1	2	4	-6	x
CC1CN(CCOc2ccc([N+](=O)[O-])cc2)CC(C)O1 (stereo not given)	-20	-14	-7	-1	-10	x
Cc1ccc(C)n1NC(=O)c1ccc(Cl)cc1Cl	3	-2	1	34*	3	27
CC1=C(C(=O)Nc2ccccc2)C(c2ccc(Cl)cc2)n2c(s/c(=C/c3cccc(OCC(=O)O)c3)c2=O)=N1 (stereo not given)	-4	-4	27	23	7	x
Cc1ccc(-n2c(O)c(C=Nc3ccccc3-c3n[nH]c(=S)[nH]c3=O)c3ccccc3c2=O)cc1C	x	100*	19	39*	22	62*
Cc1ccc(NC(=O)c2cccc3cccnc23)cc1	-10	-6	-9	-2	12	x
O=c1[nH]c(C2CCN(S(=O)(=O)c3ccc(F)cc3)CC2)nc2c1nnn2Cc1ccc2c(c1)OCCO2	42	24	-8	30*	13	32
O=C(N/N=C/c1coc2ccccc2c1=O)c1cn(-c2ccccc2)nc1-c1ccc(F)cc1	2	-10	22	34*	8	2
Cc1ccc(NC(=O)c2ccccc2NS(=O)(=O)c2ccc(Cl)s2)cc1S(=O)(=O)N1CCOCC1	304	42	0	2	22	x
C[C@@H]1CN([C@H](C)CO)C(=O)c2cc(NC(=O)Nc3ccc(C(F)(F)F)cc3)ccc2O[C@H]1CN(C)S(=O)(=O)c1ccc(Cl)cc1	-3	x	-6	29	36	x
Cc1cc(-c2csc(NC(=O)c3ccc(=O)[nH]c3)n2)c(C)n1Cc1ccccc1	125	9	-4	48*	-7	40
CCCC1(CCC)NC(=O)N(CC(=O)N2CCc3ccccc32)C1=O	63	x	-3	0	0	x
C=CCNC(=O)c1ccc(C2SCC(=O)N2Cc2ccco2)cc1 (stereo not given)	16	u	-11	4	-2	x
Cc1ccccc1N1CC(C(=O)Nc2nnc(SCC(=O)Nc3nccs3)s2)CC1=O (stereo not given)	-8	-10	16	40*	-6	29
SMILES	SUMO Mot1 rescue	Calb FLC	ATG4B inh	NadD inh	FAS-TE inh	NadD inh conf
S=c1nc[nH]c2c1sc1nc(-c3ccccc3)c3c(c12)CCCC3	4	44	19	40*	44	-2
CCc1nc2ccc(C(=O)NCCCn3ccnc3)cn2c1N(C)Cc1ccc(OC)cc1	x	x	x	0	-8	x
COC(=O)c1ccc(COc2nc(C)cc(C)c2C#N)o1	6	-14	-5	-1	13	x
O=c1[nH]c(CN2CCc3ccccc32)nc2scc(-c3cccs3)c12	7	-6	7	42*	4	14
Cc1ccc2c(c1)N(CCC(=O)NC1CCCCC1C)C(=O)CO2 (stereo not given)	176	0	-5	1	-3	x
COc1cccc(NC(=O)CN(C)C(=O)c2c(C)nn(CC(C)C)c2Cl)c1	-1	x	5	-1	-3	x
CC1=C(C(=O)OC(C)C)C(c2ccc(Cl)cc2)n2c(sc(=Cc3ccc(OCC(=O)O)cc3)c2=O)=N1 (stereo not given)	x	x	x	30*	-2	14
Cc1cccc(OCC(=O)Nc2ccc(N3CCCC3)cc2)c1C	3	0	-2	43*	-1	-2
Clc1ccc2nc(-c3ccco3)c(Cc3ccsc3)n2c1	x	x	x	34*	2	18
O=C(Cn1c2ccccc2c(=O)c2ccccc21)N/N=C/c1cc([N+](=O)[O-])ccc1N1CCCCCC1	7	-3	7	50*	31	3
O=C(C1CCN(S(=O)(=O)c2c(Cl)cccc2Cl)CC1)N1CCCCCCC1	-6	-5	6	-3	6	x
COc1ccc2c(c1)OC[C@H]1[C@H]2N2C(=O)CNC(=O)[C@@]2(C)[C@H]1c1ccccc1	-3	x	2	x	x	x
O=C1CCCCN1CC(=O)N1CCCC(N2CCN(c3ccccc3F)CC2)C1 (stereo not given)	-13	4	-8	-2	-8	x
O=C(N/N=C\c1ccccc1)c1cccc(C(=O)N/N=C\c2ccccc2)n1	-30	0	-20	11	7	x
CCCCNC(=O)CSc1nc2ccc(Nc3nc(N4CCOCC4)nc(N4CCOCC4)n3)cc2s1	6	8	0	1	0	x
O=c1c2c3c(sc2nc(NCCO)n1Cc1ccco1)CCCCC3	33	5	-17	-5	14	x
CC(C)C[C@@H](CN1CCC[C@H]1CN1C(=O)C(=O)NC[C@@H]1Cc1ccc(O)cc1)N1C[C@H](Cc2ccc(O)cc2)N(CC2CCCCC2)C(=O)C1=O	x	x	x	32*	2	30
CCc1ccc(S(=O)(=O)NCC2(N3CCOCC3)CCCCC2)cc1	20	x	-21	0	8	x
CCC(Sc1nc2ccsc2c(=O)n1Cc1ccc(C(=O)O)cc1)C(=O)Nc1ccc(C)c(Cl)c1 (stereo not given)	-2	3	1	48*	4	47*
